The list is not random: actives were taken first. Their share in the collection is about 7.4%.
HEK cytotox = cytotoxic compounds in HEK 293 cells. HEK 293 viability, ATP luminescence (CellTiter-Glo), 48-72 h. Potency, µM (doses to about 115 µM), most hits filed as inhibitors. hit rate 6.6% among 94,000. AID 1345083; note: nearly all actives have a fitted effect of over 60% in size
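CellTiter-Glo luminescence (cellular ATP) was read after 48 or 72 hr of compound exposure at 37 degree Celsius. Cells were HEK 293 plated at 250 cells/well.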
HEK293 viab = counter-screen for SNCA expression inhibitors: cell viability; HEK-293-SNCA-luc viability, GF-AFC fluorescence, 24 h; AID 1671193; Potency, µM (titrated, usually from 57.1 µM), hits mostly cytotoxic; hit rate 0.12% among 150,000; note: nearly all actives have a fitted effect of over 30% in size
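HEK-293-SNCA-luc cells (1500/well) plated 24 h, then exposed 24 h to a dilution series; GF-AFC added 30 min at 37C, fluorescence 405/540 nm; normalised to medium-only and DMSO wells, Hill fit.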
SNCA expr inh = SNCA gene expression inhibition; HEK-293 SNCA-luciferase knock-in, luminescence, 24 h; AID 1671194; hit rate 0.17% among 140,000; Potency, µM (titrated, usually from 57.2 µM), usual class: inhibitors; note: nearly all actives have a fitted effect of over 45% in size
hNpr1 antagonist = human Npr1 receptor antagonism. P16066. HEK293 hNpr1 GloSensor cGMP, ANP-stimulated luminescence. Potency, µM (series often up to 46.3 µM), hits mostly inhibitors. hit rate 1.6% among 76,000; calls by dose curve; note: nearly all actives have a fitted effect of over 60% in size
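HEK293 cells stably expressing human Npr1 and cGMP GloSensor pGS-40F, loaded 2 h with 2% GloSensor reagent, given compound 30 min at room temperature. Luminescence read before and 20 min after 0.1 nM hNppA.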
FLuc inh = inhibitors of firefly (Photinus pyralis) luciferase. P08659. purified P. pyralis luciferase, luminescence, biochemical. hit rate 2.5% among 76,000. AID 1347043. Potency, µM (series often up to 115 µM), most hits filed as inhibitors; note: nearly all actives have a fitted effect of over 65% in size
Target sequence (P08659 whole entry, looked up): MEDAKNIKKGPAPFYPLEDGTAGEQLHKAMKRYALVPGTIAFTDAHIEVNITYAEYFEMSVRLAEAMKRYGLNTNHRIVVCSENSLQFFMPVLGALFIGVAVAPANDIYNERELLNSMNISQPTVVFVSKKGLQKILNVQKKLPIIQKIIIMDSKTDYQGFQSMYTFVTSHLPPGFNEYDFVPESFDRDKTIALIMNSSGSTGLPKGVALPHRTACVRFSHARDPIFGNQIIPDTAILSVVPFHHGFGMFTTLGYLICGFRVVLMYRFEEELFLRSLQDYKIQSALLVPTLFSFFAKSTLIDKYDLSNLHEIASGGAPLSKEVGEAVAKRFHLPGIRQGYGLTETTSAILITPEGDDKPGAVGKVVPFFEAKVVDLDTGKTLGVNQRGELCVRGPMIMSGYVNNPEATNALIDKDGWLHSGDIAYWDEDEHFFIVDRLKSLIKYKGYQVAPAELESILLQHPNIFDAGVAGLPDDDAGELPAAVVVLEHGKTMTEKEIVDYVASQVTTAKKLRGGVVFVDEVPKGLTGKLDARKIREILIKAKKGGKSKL
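FLuc 10nM, D-luciferin 10uM, ATP 10uM, Mg acetate 10mM, Tris acetate pH 7.5, Tween/BSA; cpd qHTS; enzyme added last; CCD luminescence.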
3T3 cytotox = NIH 3T3 cell cytotoxicity. hit rate 4.3% among 94,000. NIH 3T3 viability, CellTiter-Glo ATP luminescence, 48-72 h. AID 1345082. Potency, µM (doses to about 96.7 µM), usual class: inhibitors; note: nearly all actives have a fitted effect of over 55% in size
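ATP-dependent luminescence (CellTiter-Glo) served as the viability signal for NIH 3T3 cells treated with compound for 48 or 72 hr at 37 °C.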
Large screens that a line does not name were inactive. Unless noted, calls come from the whole dose curve; as a rule, active = well fitted curve in the direction sought with a large enough effect; inconclusive = small, poorly fitted or top-dose-only effect, or another doubt; inactive = no such curve, though single readings can be large; an effect the other way counts as inactive or inconclusive.

O=C(NCc1cccnc1)c1cn2cc(-c3ccccc3)sc2n1	HEK cytotox 50µM, 3T3 cytotox inconclusive (no result: hNpr1 antagonist, FLuc inh)
CN(Cc1ccc(F)cc1)S(=O)(=O)c1cccs1	HEK cytotox 79.4µM
COc1ccc(-c2ccc(C(=O)N3CCN(Cc4ccccc4)CC3)cc2)nn1	HEK cytotox inconclusive (no result: HEK293 viab, SNCA expr inh, hNpr1 antagonist, FLuc inh)
Cc1nn(C)c(C)c1S(=O)(=O)N1CC[C@@H]2COCCN(C)[C@@H]2C1	none (no result: hNpr1 antagonist, FLuc inh)
CCc1noc([C@@H]2CC(F)(F)CN2C(=O)c2ccoc2C)n1	HEK cytotox inconclusive, FLuc inh 35.5µM
CCN1c2cc(C(=O)Nc3cccc(OC(F)(F)F)c3)ccc2C(=O)N2CCCCC21 (stereo unspecified)	HEK cytotox 25µM, SNCA expr inh inconclusive, 3T3 cytotox inconclusive
C[S+](=O)([O-])CCn1ncc2cc(OCc3cccc(-c4cccc(CO)c4)c3)ccc21	HEK cytotox 50µM, hNpr1 antagonist inconclusive, FLuc inh inconclusive, 3T3 cytotox inconclusive
CCCC(C)NC(=O)c1cc(-c2ccc(C(F)(F)F)cc2)nc2c1cnn2C (stereo unspecified)	3T3 cytotox inconclusive (no result: HEK293 viab, SNCA expr inh, hNpr1 antagonist, FLuc inh)
O=C(NCc1ccccc1Cl)c1nc2sccn2c1-c1ccc(C(F)(F)F)cc1	HEK cytotox inconclusive, 3T3 cytotox inconclusive (no result: hNpr1 antagonist, FLuc inh)
O=C(NC1CCN(c2cc(-c3ccc(F)cc3)[nH]n2)C1)c1cccc(F)c1 (stereo unspecified)	HEK cytotox 40µM, 3T3 cytotox inconclusive
O=C(Cc1c[nH]c2ncc(-c3ccccc3)cc12)NC1CCOCC1	HEK cytotox inconclusive, SNCA expr inh inconclusive, 3T3 cytotox inconclusive
O=C(Cc1ccccn1)N1CCCN(c2ccc3nnc(-c4ccccc4)n3n2)CC1	none (no result: HEK293 viab, SNCA expr inh, hNpr1 antagonist, FLuc inh)
COCc1ccc2c(c1)c(OC(C)(C)C(=O)NCCN(C)C)nn2Cc1ccccc1	3T3 cytotox 89µM
CN(C)CC1CCOC1(c1ccccc1)c1ccccc1 (stereo unspecified)	none (no result: HEK cytotox, SNCA expr inh, hNpr1 antagonist, FLuc inh, 3T3 cytotox)
Cc1ccccc1C(=O)N1CCN(C(=O)c2nc3cccnc3n(C3CCCC3)c2=O)CC1	3T3 cytotox inconclusive (no result: hNpr1 antagonist, FLuc inh)
O=C(NC1CCCN(c2cc(-c3ccccc3)[nH]n2)C1)c1cccc(F)c1 (stereo unspecified)	HEK cytotox 25µM, FLuc inh inconclusive, 3T3 cytotox inconclusive
CCOc1ccccc1CN1CCC2(CCN(CCc3ccc(OC)cc3)CC2)Oc2ccccc21	HEK cytotox inconclusive, 3T3 cytotox inconclusive
Cc1ccc([S+](=O)([O-])N2CCCC(C(=O)N3CCCC(c4nc5ccncc5[nH]4)C3)C2)cc1 (stereo unspecified)	HEK cytotox inconclusive, HEK293 viab inconclusive, 3T3 cytotox inconclusive (no result: hNpr1 antagonist, FLuc inh)
CC1Oc2ccc(NC(=O)COc3ccccc3)cc2CN(Cc2ccccc2Cl)C1=O (stereo unspecified)	HEK cytotox 25µM, HEK293 viab inconclusive, 3T3 cytotox inconclusive
COc1ccc(N2CC(COc3ccccc3)Oc3ncccc3C2=O)cc1 (stereo unspecified)	HEK cytotox inconclusive, 3T3 cytotox inconclusive (no result: hNpr1 antagonist, FLuc inh)
Cn1ccc2c(C(=O)NCC3CCC(=O)N3)nc(-c3ccccc3O)cc21 (stereo unspecified)	HEK cytotox inconclusive, 3T3 cytotox 40µM
Cc1nnc(-c2cc(-c3cccc(N(C)C)c3)ccn2)n1Cc1ccccc1	HEK cytotox 89µM, FLuc inh inconclusive, 3T3 cytotox 50µM
COc1ccc(CNC(=O)C2CCCN(c3nccc(Nc4ccc(OC)cc4)n3)C2)cc1 (stereo unspecified)	HEK cytotox 28.2µM, HEK293 viab inconclusive, SNCA expr inh inconclusive, 3T3 cytotox inconclusive (no result: hNpr1 antagonist, FLuc inh)
COc1cccc(-c2ccccc2NC(=O)C2CCN(Cc3cc(F)ccc3F)CC2)c1	HEK cytotox 22µM, HEK293 viab inconclusive, SNCA expr inh inconclusive, hNpr1 antagonist inconclusive, 3T3 cytotox inconclusive
COc1cccc(-c2ccc(C(=O)N3CCC(NC(=O)Nc4ccccc4F)CC3)cc2)c1	HEK cytotox 16µM, 3T3 cytotox inconclusive (no result: hNpr1 antagonist, FLuc inh)
CC(C)N1CCC2(CC1)CN(C(=O)c1cccnc1)Cc1ccccc1O2	none (no result: hNpr1 antagonist, FLuc inh)
O=C(NCCNC(=O)c1cccc(Cl)c1)c1ccc(-c2cccc(C(F)(F)F)c2)cc1	none (no result: HEK293 viab, SNCA expr inh, hNpr1 antagonist, FLuc inh)
CC(C)C[C@@H]1N[C@H](C(=O)NC(C)C)Cc2cn(Cc3ccncc3)c3cccc1c23	HEK cytotox inconclusive, HEK293 viab inconclusive, SNCA expr inh inconclusive, hNpr1 antagonist inconclusive, 3T3 cytotox 31.6µM
